MEP2-GFP yeast: modulators of MEP2-GFP levels in yeast, primary screen, S. cerevisiae, multiplex flow cytometry, MLPCN library; S. cerevisiae MEP2-GFP strain, 3 h; 100% = DMSO control level; GFP response vs DMSO, % at 10 µM; 330,000 compounds, 0.51% hits;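 active means GFP response versus DMSO above a set limit, roughly screen mean plus 3 SD, cut at about 180% in these data; inconclusive means fewer than 70 cells counted for a yeast strain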;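 further: median GFP fluorescence of the barcode-gated MEP2-GFP cells per well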
CIT2-GFP yeast: modulators of CIT2-GFP expression in yeast, primary screen, S. cerevisiae, GFP fusion, multiplex flow cytometry, MLPCN library. AID 2029, 2009. 320,000 compounds, 0.065% hits. GFP response vs DMSO, % at 10 µM. S. cerevisiae CIT2-GFP strain, 3 h; 100 means same as DMSO wells;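 active means GFP response relative to DMSO above a set limit, near the screen mean plus 3 SD, cut at about 150% in these data; inconclusive means Fewer than 70 cells measured for a yeast strain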;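 further: ratio of well median GFP fluorescence to mean of DMSO wells on the plate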
AGP1 TOR yeast: modulators of AGP1-GFP expression in yeast TOR pathway, primary screen, cell-based, multiplex flow cytometry, S. cerevisiae, MLPCN library | GFP response vs DMSO, % at 10 µM | 3 h; GFP as percent of DMSO wells | 320,000 compounds, 0.02% hits;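 active means GFP response relative to DMSO above a set limit, near screen average plus 3 SD, cut at about 150% in these data; inconclusive means fewer than 70 cells counted for the yeast strain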;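 further: median GFP channel fluorescence of the gated AGP1 strain per well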
LAP4-GFP MLPCN: modulators of LAP4-GFP expression in yeast, primary screen, S. cerevisiae, multiplex flow cytometry, MLPCN library. 3 h; median GFP as percent of DMSO wells. GFP response vs DMSO, % at 10 µM. 320,000 compounds, 0.34% hits. AID 2023, 2009;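 active means GFP response vs DMSO above a set limit, about the screen mean plus 3 SD, cut at about 150% in these data; inconclusive means under 70 cell events counted for the yeast strain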
RPL19A-GFP yeast: RPL19A-GFP expression modulators in yeast, primary screen, cell-based, S. cerevisiae, multiplex flow cytometry, MLPCN; percent response vs DMSO, % at 10 µM; 330,000 compounds, 0.3% hits; S. cerevisiae RPL19A-GFP strain, 3 h; hits give low values;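 active means percent response vs DMSO below 50%; inconclusive means fewer than 70 events counted for the yeast strain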;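 further: median channel GFP fluorescence of the barcoded RPL19A-GFP strain; ratio of sample median GFP to plate DMSO average so 100% = DMSO; lower means less RPL19A-GFP as with rapamycin TOR inhibition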
Numbers without * were called inactive; ? = inconclusive; . = no result shown; + = active, no number; [ ] = another dose, or the depositor's remark. Most compounds without a hit are left out; they make up all but 0.92% or so of the library.

SMILES	MEP2-GFP yeast	CIT2-GFP yeast	AGP1 TOR yeast	LAP4-GFP MLPCN	RPL19A-GFP yeast
O=C(CN1CCCCCCC1)Nc1cccc(Cl)c1Cl	99	107	100	95	104
CCN(CC)c1ccc(NC(=O)COC(=O)c2cccs2)cc1	243*[may fluoresce violet]	?	?	136	16*[may fluoresce violet]
CN(C)S(=O)(=O)c1cccc(C(=O)NCC2CCCCC2)c1	106	98	108	119	102
CCN(CC)S(=O)(=O)c1ccc(C(=O)NCC2CCCCC2)cc1	194*[may fluoresce violet]	?	?	57	30*[may fluoresce violet]
COc1ccc(NC(=O)CN(C)S(=O)(=O)c2cnc[nH]2)cc1OC	121	?	?	77	25*[may fluoresce violet]
Cc1cc(Cl)ccc1OCCCC(=O)N1CCOCC1	222*[may fluoresce violet]	?	?	75	36*[may fluoresce violet]
Cc1ccc(NC(=S)N2CCSC2c2cccs2)cc1 (stereo unspecified)	182*	165*	116	155*	108
O=C(O)c1ccc(N/N=C/c2ccc(-c3cc(Cl)ccc3Cl)o2)cc1	269*[may fluoresce violet]	?	22	86	56
Cc1c(C)n2c(SCC(=O)N3CCCCC3)nnc2[nH]c1=O	98	85	110	104	98
CCCC(C(=O)NC1CCCC1)N(CC1CCCO1)C(=O)CNS(=O)(=O)c1ccccc1 (stereo unspecified)	104	103	100	105	103
COC(=O)c1sccc1NC(=O)CC1C(=O)NCCN1C(=O)Nc1cc(Cl)ccc1OC (stereo unspecified)	100	92	100	110	104
CC(=O)Nc1ccc(S(=O)(=O)Nc2ccccc2N2CCOCC2)cc1	95	96	94	87	94
O=C(/C=C/c1cccc([N+](=O)[O-])c1)c1ccco1	91	84	85	147	88
O=C(Cc1ccc([N+](=O)[O-])cc1)Nc1ccc(Br)cn1	123	97	121	98	104
CCOC(=O)c1c(NC(=O)CN2CCCc3ccccc32)sc(C(C)=O)c1C	213*[may fluoresce violet]	?	?	88	54
COc1cccc(C(=O)NC2CCCc3ccccc32)c1OC (stereo unspecified)	96	91	97	95	99
CCN(CC)C(=O)Cn1cc(C(=O)C(=O)NCCc2ccc(S(N)(=O)=O)cc2)c2ccccc21	106	103	109	109	106
CCOc1ccc(CSCCNC(=S)Nc2ccc(OC)cc2)cc1	193*[may fluoresce violet]	?	?	98	31*[may fluoresce violet]
Cn1c(/C=C/c2ccccc2)nc2ccccc2c1=O	94	85	84	91	97
CC12CCC(C(=O)N3CCCCC3)([C@H](Br)C1=O)C2(C)C (stereo partly specified)	91	91	100	95	93
CC1=CN2C(=N)/C(=C/c3ccco3)C(=O)N=C2S1	103	104	89	99	104
Cc1ccc(NC(=O)COc2ccc(Br)cc2C)cc1	243*	96	95	132	104
Cc1ccc(NC(=O)NC2=N/C(=C(/C#N)C(=O)N3CCCC3)c3ccccc32)cc1	237*[may fluoresce violet]	?	?	103	21*[may fluoresce violet]
CC(C)(C)NC(=O)CN(C(=O)CCC(=O)Nc1nccs1)c1ccc(F)cc1	272*	116	85	110	96
CCCOCc1ccc(O)c2ncccc12	98	109	96	117	99
N#C/C(=C\c1c(N2CCCCCC2)nc2ccccn2c1=O)C(=O)NC1CCS(=O)(=O)C1 (stereo unspecified)	181*	106	101	119	105
COc1ccc(/C=C/C(=O)NC(=S)N2CCN(c3ccccn3)CC2)cc1	103	101	107	118	104
CCOC(=O)C1(CC)NC(c2ccco2)C2C(=O)N(c3ccc(C)cc3)C(=O)C21 (stereo unspecified)	97	94	99	92	98
CCOc1ccccc1C(=O)N(CCC(=O)OC)c1ccccn1	90	93	93	85	95
COc1ccccc1CNC(=O)c1cnccn1	186*[may fluoresce violet]	?	?	103	29*[may fluoresce violet]
